Assay results from ChEMBL document CHEMBL1961873, “Compounds: GSK PKIS; Assays: Nanosyn kinase panel” (2012).

How the values were obtained:
[1] = molecular target: Ribosomal protein S6 kinase alpha-6 (Homo sapiens) (UniProt Q9UK32); settings: at 1 µM;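 further: each value is a mean inhibition of RSK4 from a GSK PKIS panel screen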
[2] = molecular target: T1, Serine/threonine-protein kinase Sgk1 (Homo sapiens) (UniProt O00141); settings: at 0.1 µM
T1 sequence (whole entry): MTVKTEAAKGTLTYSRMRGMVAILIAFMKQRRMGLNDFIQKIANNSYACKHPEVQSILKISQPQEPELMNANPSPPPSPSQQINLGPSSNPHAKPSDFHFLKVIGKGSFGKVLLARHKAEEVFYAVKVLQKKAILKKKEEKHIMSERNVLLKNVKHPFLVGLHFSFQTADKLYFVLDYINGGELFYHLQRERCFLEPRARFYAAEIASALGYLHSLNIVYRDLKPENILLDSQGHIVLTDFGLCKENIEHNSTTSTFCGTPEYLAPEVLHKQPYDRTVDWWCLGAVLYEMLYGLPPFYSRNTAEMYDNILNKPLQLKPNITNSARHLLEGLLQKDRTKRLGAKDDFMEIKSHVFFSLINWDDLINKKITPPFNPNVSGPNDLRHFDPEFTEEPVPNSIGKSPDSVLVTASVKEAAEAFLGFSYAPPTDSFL

[3] = molecular target: T1, Serine/threonine-protein kinase Sgk1 (Homo sapiens); settings: at 1 µM
[4] = molecular target: T2, Serine/threonine-protein kinase Sgk2 (Homo sapiens) (UniProt Q9HBY8); settings: at 0.1 µM
T2 sequence (whole entry): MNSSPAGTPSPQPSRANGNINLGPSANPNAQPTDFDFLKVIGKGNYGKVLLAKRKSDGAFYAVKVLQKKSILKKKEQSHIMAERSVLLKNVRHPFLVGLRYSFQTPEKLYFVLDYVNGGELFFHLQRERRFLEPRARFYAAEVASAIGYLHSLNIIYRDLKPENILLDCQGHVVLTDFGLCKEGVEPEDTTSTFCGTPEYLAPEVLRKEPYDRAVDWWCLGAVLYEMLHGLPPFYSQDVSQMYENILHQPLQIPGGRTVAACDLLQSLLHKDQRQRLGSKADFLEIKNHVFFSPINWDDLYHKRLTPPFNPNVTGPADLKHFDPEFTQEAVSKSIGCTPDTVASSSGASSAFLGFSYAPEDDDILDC

[5] = molecular target: T2, Serine/threonine-protein kinase Sgk2 (Homo sapiens); settings: at 1 µM
[6] = molecular target: T3, Serine/threonine-protein kinase Sgk3 (Homo sapiens) (UniProt Q96BR1); settings: at 0.1 µM
T3 sequence (whole entry): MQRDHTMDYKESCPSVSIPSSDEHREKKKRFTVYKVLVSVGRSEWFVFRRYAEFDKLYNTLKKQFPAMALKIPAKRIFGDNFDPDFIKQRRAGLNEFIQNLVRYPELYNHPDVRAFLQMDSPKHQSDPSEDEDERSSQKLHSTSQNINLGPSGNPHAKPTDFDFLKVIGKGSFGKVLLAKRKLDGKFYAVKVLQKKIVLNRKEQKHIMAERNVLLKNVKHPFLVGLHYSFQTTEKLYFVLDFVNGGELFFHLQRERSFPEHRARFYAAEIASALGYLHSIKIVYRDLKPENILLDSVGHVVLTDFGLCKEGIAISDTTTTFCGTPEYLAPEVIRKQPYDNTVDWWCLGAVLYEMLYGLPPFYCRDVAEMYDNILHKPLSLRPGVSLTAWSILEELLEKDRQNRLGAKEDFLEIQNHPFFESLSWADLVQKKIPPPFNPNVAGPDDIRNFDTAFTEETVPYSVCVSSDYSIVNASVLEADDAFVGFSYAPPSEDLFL

[7] = molecular target: T3, Serine/threonine-protein kinase Sgk3 (Homo sapiens); settings: at 1 µM
[8] = molecular target: 5'-AMP-activated protein kinase catalytic subunit alpha-1 (Homo sapiens) (UniProt Q13131); settings: at 0.1 µM
5'-AMP-activated protein kinase catalytic subunit alpha-1 (Homo sapiens), sequence (Q13131 whole entry, looked up): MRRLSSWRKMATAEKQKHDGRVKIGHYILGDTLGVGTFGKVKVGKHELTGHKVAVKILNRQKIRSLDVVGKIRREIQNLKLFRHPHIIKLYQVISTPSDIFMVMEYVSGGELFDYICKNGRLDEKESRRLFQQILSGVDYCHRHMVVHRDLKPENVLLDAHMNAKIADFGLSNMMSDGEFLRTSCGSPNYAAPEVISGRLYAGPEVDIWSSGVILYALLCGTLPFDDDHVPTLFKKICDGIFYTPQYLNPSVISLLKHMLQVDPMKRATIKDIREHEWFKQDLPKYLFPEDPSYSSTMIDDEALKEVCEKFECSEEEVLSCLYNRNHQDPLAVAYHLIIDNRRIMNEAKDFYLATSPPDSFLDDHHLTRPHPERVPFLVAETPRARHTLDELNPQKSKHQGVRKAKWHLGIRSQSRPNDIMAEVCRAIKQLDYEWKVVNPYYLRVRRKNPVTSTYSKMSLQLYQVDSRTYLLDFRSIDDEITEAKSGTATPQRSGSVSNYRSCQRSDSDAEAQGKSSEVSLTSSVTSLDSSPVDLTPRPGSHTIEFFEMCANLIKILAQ

[9] = molecular target: 5'-AMP-activated protein kinase catalytic subunit alpha-1 (Homo sapiens) (UniProt Q13131); settings: at 1 µM
[10] = molecular target: 5'-AMP-activated protein kinase catalytic subunit alpha-2 (Homo sapiens) (UniProt P54646); settings: at 0.1 µM
5'-AMP-activated protein kinase catalytic subunit alpha-2 (Homo sapiens), sequence (P54646 whole entry, looked up): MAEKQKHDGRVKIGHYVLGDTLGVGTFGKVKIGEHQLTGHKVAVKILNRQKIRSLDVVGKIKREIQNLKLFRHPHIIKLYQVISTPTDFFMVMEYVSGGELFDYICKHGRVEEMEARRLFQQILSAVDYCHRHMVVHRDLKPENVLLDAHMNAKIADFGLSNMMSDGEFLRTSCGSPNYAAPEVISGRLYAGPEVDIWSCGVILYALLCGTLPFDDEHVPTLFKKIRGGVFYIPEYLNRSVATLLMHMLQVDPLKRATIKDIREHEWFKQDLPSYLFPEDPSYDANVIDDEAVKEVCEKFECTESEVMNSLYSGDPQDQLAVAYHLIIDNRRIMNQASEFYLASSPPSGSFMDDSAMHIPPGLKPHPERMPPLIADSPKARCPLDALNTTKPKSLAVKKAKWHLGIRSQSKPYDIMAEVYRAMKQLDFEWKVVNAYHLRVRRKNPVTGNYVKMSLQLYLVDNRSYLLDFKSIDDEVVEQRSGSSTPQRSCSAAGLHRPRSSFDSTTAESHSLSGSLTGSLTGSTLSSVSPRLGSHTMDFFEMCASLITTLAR

[11] = molecular target: 5'-AMP-activated protein kinase catalytic subunit alpha-2 (Homo sapiens) (UniProt P54646); settings: at 1 µM
[12] = molecular target: T4, NUAK family SNF1-like kinase 1 (Homo sapiens) (UniProt O60285); settings: at 0.1 µM
T4 sequence (whole entry): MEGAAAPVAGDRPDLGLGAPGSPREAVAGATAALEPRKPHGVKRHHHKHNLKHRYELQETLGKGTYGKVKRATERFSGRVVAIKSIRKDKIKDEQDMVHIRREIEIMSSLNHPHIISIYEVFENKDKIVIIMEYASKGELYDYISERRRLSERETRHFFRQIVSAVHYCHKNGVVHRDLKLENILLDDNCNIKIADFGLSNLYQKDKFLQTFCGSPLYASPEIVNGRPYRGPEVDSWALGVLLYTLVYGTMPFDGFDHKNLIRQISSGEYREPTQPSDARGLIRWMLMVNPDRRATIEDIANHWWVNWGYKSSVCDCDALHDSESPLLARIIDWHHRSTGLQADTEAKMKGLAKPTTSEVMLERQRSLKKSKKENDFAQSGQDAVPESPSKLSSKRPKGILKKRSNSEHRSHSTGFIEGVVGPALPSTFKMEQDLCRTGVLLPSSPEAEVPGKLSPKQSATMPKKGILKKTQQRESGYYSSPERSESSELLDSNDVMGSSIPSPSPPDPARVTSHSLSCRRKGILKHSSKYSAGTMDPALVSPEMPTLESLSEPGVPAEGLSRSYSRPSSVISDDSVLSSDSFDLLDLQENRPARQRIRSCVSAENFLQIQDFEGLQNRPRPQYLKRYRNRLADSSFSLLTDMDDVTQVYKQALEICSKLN

[13] = molecular target: T4, NUAK family SNF1-like kinase 1 (Homo sapiens); settings: at 1 µM
[14] = molecular target: T5, Serine/threonine-protein kinase BRSK1 (Homo sapiens) (UniProt Q8TDC3); settings: at 0.1 µM
T5 sequence (whole entry): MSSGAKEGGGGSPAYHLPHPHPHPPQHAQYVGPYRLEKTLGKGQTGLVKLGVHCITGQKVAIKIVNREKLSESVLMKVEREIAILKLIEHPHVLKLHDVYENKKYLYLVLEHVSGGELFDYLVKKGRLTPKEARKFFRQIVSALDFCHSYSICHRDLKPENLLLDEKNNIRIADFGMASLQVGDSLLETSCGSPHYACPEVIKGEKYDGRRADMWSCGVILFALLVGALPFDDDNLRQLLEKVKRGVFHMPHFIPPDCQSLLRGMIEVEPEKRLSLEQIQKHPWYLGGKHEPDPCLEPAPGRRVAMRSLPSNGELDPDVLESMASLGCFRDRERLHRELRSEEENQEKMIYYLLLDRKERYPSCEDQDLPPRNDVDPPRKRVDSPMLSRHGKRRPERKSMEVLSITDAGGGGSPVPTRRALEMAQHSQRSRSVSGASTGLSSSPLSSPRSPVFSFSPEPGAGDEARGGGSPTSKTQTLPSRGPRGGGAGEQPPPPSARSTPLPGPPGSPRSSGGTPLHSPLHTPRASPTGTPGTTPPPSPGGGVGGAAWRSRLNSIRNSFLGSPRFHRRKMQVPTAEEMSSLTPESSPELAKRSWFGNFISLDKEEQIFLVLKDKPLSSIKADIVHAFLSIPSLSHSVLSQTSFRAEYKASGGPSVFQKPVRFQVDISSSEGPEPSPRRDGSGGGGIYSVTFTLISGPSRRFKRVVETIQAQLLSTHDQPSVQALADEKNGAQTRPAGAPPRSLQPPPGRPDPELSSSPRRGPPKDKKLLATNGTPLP

[15] = molecular target: T5, Serine/threonine-protein kinase BRSK1 (Homo sapiens); settings: at 1 µM
[16] = molecular target: T6, Serine/threonine-protein kinase BRSK2 (Homo sapiens) (UniProt Q8IWQ3); settings: at 0.1 µM
T6 sequence (whole entry): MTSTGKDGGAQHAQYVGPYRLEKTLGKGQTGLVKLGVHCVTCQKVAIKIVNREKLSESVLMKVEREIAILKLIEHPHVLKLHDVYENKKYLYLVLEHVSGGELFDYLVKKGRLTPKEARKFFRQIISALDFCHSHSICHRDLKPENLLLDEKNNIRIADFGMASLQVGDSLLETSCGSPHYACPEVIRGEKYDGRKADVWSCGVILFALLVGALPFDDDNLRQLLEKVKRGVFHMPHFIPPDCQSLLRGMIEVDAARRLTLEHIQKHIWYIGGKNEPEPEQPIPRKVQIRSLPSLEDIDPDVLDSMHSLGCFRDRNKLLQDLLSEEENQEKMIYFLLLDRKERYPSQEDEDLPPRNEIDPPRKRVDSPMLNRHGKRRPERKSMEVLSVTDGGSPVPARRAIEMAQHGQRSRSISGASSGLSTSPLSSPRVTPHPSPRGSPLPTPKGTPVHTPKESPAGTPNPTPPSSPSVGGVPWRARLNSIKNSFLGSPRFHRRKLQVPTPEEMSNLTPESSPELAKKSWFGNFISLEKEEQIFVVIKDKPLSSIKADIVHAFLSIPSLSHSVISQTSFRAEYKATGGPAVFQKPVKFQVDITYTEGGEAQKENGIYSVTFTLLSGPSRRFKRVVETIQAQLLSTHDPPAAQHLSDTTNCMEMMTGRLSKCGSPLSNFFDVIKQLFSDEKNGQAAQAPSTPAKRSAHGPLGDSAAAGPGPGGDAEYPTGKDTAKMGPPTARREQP

[17] = molecular target: T6, Serine/threonine-protein kinase BRSK2 (Homo sapiens); settings: at 1 µM
[18] = molecular target: Calcium/calmodulin-dependent protein kinase type 1D (Homo sapiens) (UniProt Q8IU85); settings: at 0.1 µM
Calcium/calmodulin-dependent protein kinase type 1D (Homo sapiens), sequence (Q8IU85 whole entry, looked up): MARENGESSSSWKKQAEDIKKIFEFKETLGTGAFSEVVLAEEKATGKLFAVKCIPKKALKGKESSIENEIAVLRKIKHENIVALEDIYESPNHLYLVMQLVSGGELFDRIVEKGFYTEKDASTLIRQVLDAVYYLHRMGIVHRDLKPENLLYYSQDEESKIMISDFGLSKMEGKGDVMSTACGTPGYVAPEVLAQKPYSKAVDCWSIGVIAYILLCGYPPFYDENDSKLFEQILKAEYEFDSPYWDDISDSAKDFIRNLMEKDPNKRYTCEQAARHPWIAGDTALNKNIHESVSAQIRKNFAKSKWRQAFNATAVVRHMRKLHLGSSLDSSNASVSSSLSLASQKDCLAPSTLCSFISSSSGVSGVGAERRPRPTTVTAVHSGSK

[19] = molecular target: Calcium/calmodulin-dependent protein kinase type 1D (Homo sapiens) (UniProt Q8IU85); settings: at 1 µM
[20] = molecular target: Calcium/calmodulin-dependent protein kinase type II subunit alpha (Homo sapiens) (UniProt Q9UQM7); settings: at 0.1 µM;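 further: reported values are averages (mean inhibition of CAMK2A)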
Calcium/calmodulin-dependent protein kinase type II subunit alpha (Homo sapiens), sequence (Q9UQM7 whole entry): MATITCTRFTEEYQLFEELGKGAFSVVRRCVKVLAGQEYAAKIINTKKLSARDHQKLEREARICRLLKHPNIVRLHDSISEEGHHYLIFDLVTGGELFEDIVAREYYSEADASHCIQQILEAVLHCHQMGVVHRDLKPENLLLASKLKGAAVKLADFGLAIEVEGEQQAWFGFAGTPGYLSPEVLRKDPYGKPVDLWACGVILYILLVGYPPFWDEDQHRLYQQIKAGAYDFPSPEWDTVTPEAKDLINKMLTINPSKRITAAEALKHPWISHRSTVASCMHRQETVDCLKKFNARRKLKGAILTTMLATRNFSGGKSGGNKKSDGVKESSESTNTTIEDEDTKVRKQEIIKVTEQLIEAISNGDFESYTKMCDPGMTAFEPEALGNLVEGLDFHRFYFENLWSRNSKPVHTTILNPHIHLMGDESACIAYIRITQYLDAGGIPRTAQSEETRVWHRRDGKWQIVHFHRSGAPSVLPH

Ribosomal protein S6 kinase alpha-6 (Homo sapiens), sequence (Q9UK32 whole entry): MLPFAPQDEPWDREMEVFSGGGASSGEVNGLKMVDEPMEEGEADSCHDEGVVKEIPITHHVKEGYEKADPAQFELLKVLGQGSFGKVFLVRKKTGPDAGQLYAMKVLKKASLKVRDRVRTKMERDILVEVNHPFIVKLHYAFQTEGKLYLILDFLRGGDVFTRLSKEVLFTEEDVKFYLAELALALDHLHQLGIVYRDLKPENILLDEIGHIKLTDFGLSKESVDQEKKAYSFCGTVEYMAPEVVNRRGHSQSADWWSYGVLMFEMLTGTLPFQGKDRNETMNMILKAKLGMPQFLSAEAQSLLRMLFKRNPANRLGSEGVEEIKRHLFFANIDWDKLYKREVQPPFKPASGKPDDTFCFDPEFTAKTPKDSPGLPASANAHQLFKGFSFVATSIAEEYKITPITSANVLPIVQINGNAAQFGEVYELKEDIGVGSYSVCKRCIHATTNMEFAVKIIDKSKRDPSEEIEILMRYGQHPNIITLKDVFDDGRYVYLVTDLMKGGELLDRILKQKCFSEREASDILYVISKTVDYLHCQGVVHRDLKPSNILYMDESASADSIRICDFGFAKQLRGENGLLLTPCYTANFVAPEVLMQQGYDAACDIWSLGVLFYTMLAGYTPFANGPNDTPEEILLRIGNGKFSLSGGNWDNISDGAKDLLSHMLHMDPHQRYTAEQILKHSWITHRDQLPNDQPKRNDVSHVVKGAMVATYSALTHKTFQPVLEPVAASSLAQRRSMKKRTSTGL

SMILES	inhibition [1]	inhibition [2]	inhibition [3]	inhibition [4]	inhibition [5]	inhibition [6]	inhibition [7]	inhibition [8]	inhibition [9]	inhibition [10]	inhibition [11]	inhibition [12]	inhibition [13]	inhibition [14]	inhibition [15]	inhibition [16]	inhibition [17]	inhibition [18]	inhibition [19]	inhibition [20]
COc1ccc(-c2cc3c(N)ncnc3o2)cc1	1.58%	0.5%	-0.33%	-1.01%	1.43%	-1.34%	-2.55%	0.03%	0.8%	0.21%	-2.04%	2.2%	2.41%	-0.42%	-0.34%	0.68%	1.73%	1.05%	2.96%	-1.62%
COc1ccc(-c2oc3ncnc(N)c3c2-c2ccc(NC(=O)Nc3cc(C(F)(F)F)ccc3F)cc2)cc1	17.4%	3.83%	8.65%	4.57%	4.27%	3.71%	4.09%	4.2%	8.8%	1.55%	7.89%	4.62%	9.26%	5.38%	11.7%	8.06%	13.9%	1.06%	11.9%	4.73%
COc1ccc(-c2nn3ncccc3c2-c2ccnc(Nc3ccc4c(c3)OCCO4)n2)cc1	2.56%	1.1%	1.98%	-0.02%	0.9%	-1.8%	0.46%	1.06%	1.64%	0.54%	0.38%	-0.71%	2.67%	-0.94%	2.44%	0.33%	1.64%	9.78%	0.03%	0.38%
CC(=O)NCc1cccc(C#Cc2cncnc2Nc2ccc(OCc3cccc(F)c3)c(Cl)c2)c1	1.01%	0.94%	0.99%	4.36%	-2.04%	-1.07%	1.92%	1.28%	3.03%	2.22%	3.37%	3.47%	1.8%	1.85%	3.55%	1.29%	5.12%	0.67%	2.08%	24.7%
CCCN(CCS(C)(=O)=O)Cc1ccc(-c2ccc3ncnc(Nc4ccc(OCc5cccc(F)c5)c(Cl)c4)c3c2)o1	0.41%	0.88%	2.15%	0.16%	-0.86%	2.21%	1.28%	0.05%	1.68%	2.47%	2.91%	-7.52%	4.57%	1.22%	3.8%	1.68%	7.08%	0.15%	1.73%	0.86%
CCNC(=O)O[C@H]1CN[C@H](C#Cc2cc3ncnc(Nc4ccc(OCc5cccc(F)c5)c(Cl)c4)c3s2)C1	2.88%	2.25%	-0.58%	8.05%	5.53%	4.38%	-0.29%	2.46%	2.35%	0.44%	4.45%	1.68%	6.34%	0.67%	2.32%	2.25%	1.26%	1.21%	2.24%	3.45%
COC(=O)Nc1nc2ccc(Oc3ccc(NC(=O)Nc4cccc(Cl)c4)cc3)cc2[nH]1	-1.02%	0.53%	0.15%	1.28%	-2.41%	0.38%	0.61%	0.94%	0.58%	1.29%	2.32%	1.13%	-0.04%	-0.24%	-0.19%	1.18%	0.86%	0.74%	0.72%	-1.44%
Nc1nc(-c2ccc(F)cc2)c(-c2ccc3ncccc3n2)s1	3.36%	2.87%	4.24%	4.24%	4.34%	4.05%	3.66%	3.33%	5.29%	1.85%	3.37%	3.85%	7.09%	1.97%	3.32%	2.41%	5.28%	0.67%	0.5%	4.42%
CS(=O)(=O)CCNCc1coc(-c2ccc3ncnc(Nc4ccc(OCc5ccccc5)cc4)c3c2)c1	2.32%	2.57%	2.35%	-0.69%	1.93%	-0.71%	1.87%	2.75%	2.96%	3.81%	4.29%	2.46%	3.61%	1.86%	-1.55%	1.32%	3.39%	0.92%	2.2%	2.93%
Nc1nc(-c2cccc(Cl)c2)c(-c2ccc3ncccc3n2)s1	2.73%	4.41%	5.86%	2.07%	3.59%	4.35%	6.98%	3.09%	5.53%	3.05%	3.28%	-2.86%	5.81%	0.2%	1.68%	1.95%	4.51%	-0.44%	0.6%	3.5%
Cc1ccc2c(-c3ccnc(Nc4ccccc4)n3)c(-c3ccc(F)cc3)nn2n1	4.74%	2.01%	1.69%	2.15%	3.69%	2.63%	2.1%	2.48%	2.15%	0.59%	3.36%	1.74%	6.31%	1.47%	1.77%	1.27%	0.62%	0.93%	1.34%	4.27%
